# Measurements: publication PMC5540273 (PLoS ONE, 2017)
# Values joined by “and” are separate entries in the source; they are usually repeats but may differ in a detail not shown here. Equal values may be shown once. Read-outs that look alike come from different tables or passages of the source.
# Columns and labels:
# PHKG1 = settings: concentration: 1 μM, replicates: in singlicate; n = 1
# PHKG2 = settings: n = 1
# PIK3C2B = settings: n = 1
# PIK3C2G = settings: concentration: 1 μM, replicates: in singlicate; n = 1
# PIK3CA = settings: concentration: 1 μM, replicates: in singlicate; n = 1
# PIK3CB = settings: n = 1
# PIK3CD = settings: n = 1
# PIK3CG = settings: n = 1
# PIK4CB = test system: T1, PIK4CB; settings: n = 1
# T1 construct: gene PI4KB
# PIKFYVE = settings: concentration: 1 μM, replicates: in singlicate; n = 1
# [1] = concentration: 1 μM, replicates: in singlicate
# [2] = concentration: 1 μM,replicates: in singlicate, 1 µM
# 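Also: KINOMEscan kinase panel screen.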
Compound,%Inh (PHKG1),%Inh (PHKG2; [1]),%Inh (PIK3C2B; [1]),%Inh (PIK3C2G),%Inh (PIK3CA),%Inh (PIK3CB; [1]),%Inh (PIK3CD; [1]),%Inh (PIK3CG; [1]),%Inh (PIK4CB; [1]),%Inh (PIKFYVE),%Inh (PHKG2; [2]),%Inh (PIK3C2B; [2]),%Inh (PIK3CB; [2]),%Inh (PIK3CD; 1 µM),%Inh (PIK3CG; [2]),%Inh (PIK4CB; [2])
COC(=O)c1c(-c2ccccc2)c2cc(OC)ccc2c(=O)n1Cc1ccccc1,7%,31%,0%,0%,3%,14%,5%,0%,0%,13%,–,–,–,–,–,–
Cc1ccc(NC(=O)Nc2cccc(Cl)c2)cc1-c1ccc(C(=O)Nc2ccncc2)cc1 [GSK1398468],0%,11%,0%,0%,8%,0%,0%,0%,0%,2%,–,–,–,–,–,–
Cc1cccc(-c2nc(C)cc(Nc3ccncc3)n2)n1 [GSK257997],0%,7%,0%,0%,3%,0%,0%,5%,0%,27%,–,–,–,–,–,–
Fc1cc(Cl)ccc1Nc1ccnc2cc(-c3ccc(CN4CCCCC4)o3)ccc12 [GW560116],0%,0%,0%,0%,0%,0%,0%,0%,0%,0%,–,–,–,–,–,–
O=S(=O)(c1ccc(-c2ccnc3[nH]ccc23)cc1)N1CCCC1 [GSK846226],0%,10%,3%,0%,8%,0%,0%,14%,23%,0%,–,–,–,–,–,–
CC1=C(C(=O)Nc2cc3cn[nH]c3cc2F)C(c2ccc(C(F)(F)F)cc2)CC(=O)N1 (stereo not drawn) [GSK429286],0%,0%,0%,0%,0%,0%,34%,0%,0%,0%,–,–,–,–,–,–
Nc1nc(-c2nccs2)c(-c2ccnc3ccccc23)s1 [GW693542],2%,0%,0%,0%,0%,0%,0%,0%,0%,0%,–,–,–,–,–,–
O=C(O)COc1ncnc2cc(-c3ccc4[nH]ncc4c3)sc12,13%,3%,0%,23%,0%,47%,5%,0%,35%,12%,–,–,–,–,–,–
Cn1ccc2ncnc(Oc3ccc(NC(=O)Nc4ccccc4)cc3)c21,0%,0%,0%,22%,0%,16%,0%,0%,0%,21%,–,–,–,–,–,–
COc1ccccc1CNC(=O)c1cc(C(=O)c2ccccc2C)c[nH]1 [GSK364507],1%,0%,0%,0%,0%,0%,0%,0%,16%,0%,–,–,–,–,–,–
CCn1c(-c2cccnc2O)nc2cnccc21 [SB-736715],0%,3%,0%,0%,0%,0%,0%,1%,24%,22%,–,–,–,–,–,–
CSc1nn2c(=O)cc(N3CCOCC3)nc2n1Cc1cccc(C(F)(F)F)c1C [GSK2363608],0%,–,–,0%,9%,–,–,–,–,0%,5% and 0%,25% and 20%,97% and 100%,94.4% and 94.3%,17% and 16%,14% and 4%
O=C(Nc1n[nH]c2nc(-c3nccs3)c(Br)cc12)C1CC1 [SB-742251],0%,0%,0%,0%,0%,0%,0%,0%,0%,14%,–,–,–,–,–,–
COC(=O)c1c(-c2ccccc2)c2cc(C(=O)O)ccc2c(=O)n1Cc1ccccc1,0%,24%,3%,0%,0%,13%,0%,7%,0%,2%,–,–,–,–,–,–
Cl.Oc1ccc(-c2nc(-c3ccccc3)[nH]c2-c2ccncc2)cc1 [SB-428218],49%,0%,0%,0%,0%,0%,0%,0%,0%,46%,–,–,–,–,–,–
O=c1cc(N2CCOCC2)nc2n(Cc3cccc(Cl)c3Cl)ccn12 [GSK2286295],0%,19%,22%,0%,20%,98.7%,89%,50%,0%,0%,–,–,–,–,–,–
Cn1ccc2ncnc(Oc3cccc(C(=O)Nc4ccccc4)c3)c21,0%,0%,0%,0%,0%,15%,27%,0%,2%,10%,–,–,–,–,–,–
Cn1cncc1-c1ccc2ncnc(Nc3ccc(OCc4ccccc4)cc3)c2c1 [GW320571],5%,1%,61%,57%,0%,0%,7%,6%,0%,0%,–,–,–,–,–,–
